This is an account of results in ChEMBL document CHEMBL1157539, “Thousands of chemical starting points for antimalarial lead identification” (Nature, 2010).

Broadly, the Inhibition is the relative decrease from the control value, in per cent. Lower therefore signals a weak effect.

Assay type in all cases: functional
For experiment [1], the system named is Plasmodium falciparum. The experiment can be described thus: GSK_TCMDC: Inhibition of Plasmodium falciparum 3D7 in whole red blood cells, using parasite LDH activity as an index of growth. Test compounds present at 2uM.
The subject of experiment [2] is Plasmodium falciparum. Briefly: GSK_TCMDC: Inhibition of Plasmodium falciparum Dd2 in whole red blood cells, using parasite LDH activity as an index of growth. Test compounds present at 2uM.
Another experiment relates to HepG2. Briefly: GSK_TCMDC: Percent inhibition of human HepG2 cell line. Test compounds present at 10uM.

`CCOc1ccccc1NC(=O)C(Sc1nc(C)cc(C)c1C#N)c1ccccc1` (centres undefined): the results for the Inhibition in the experiment on Plasmodium falciparum [1], with Plasmodium falciparum [2] and in the experiment on HepG2 were 99%, 98% and 0%, respectively.
With `Cc1cc(NC(=O)Nc2ccc(C(C)C)cc2)c2ccccc2n1.Cl`, the Inhibition in the experiment with Plasmodium falciparum [1] stood at 99%; with Plasmodium falciparum [2], 16%; with HepG2, 7%.
For `COC(=O)c1cccc(C#CCCOCCCCCCNC[C@H](O)c2cc(Cl)c(N)c(Cl)c2)c1`, in that order: 97%, 88% and 12%.
For `O=C(Nc1cccc(CN2CCCN(Cc3cccc(Cl)c3)CC2)c1)c1ccc(-c2ccccc2)cc1.O=C(O)C(F)(F)F` the same measures were 86%, 14% and 44%.
For `Cc1cccc2nc(-c3cccc(-c4cccc(NC(=O)CNC(=O)c5ccc(O)cc5)c4)c3)[nH]c12` the same measures were 94%, 49% and 9%.
Regarding `Cl.O=c1cc(NCCCNC2CCOc3c(I)cc(Cl)cc32)[nH]c2ccccc12` (centres undefined), the Inhibition is recorded as 96% in the experiment on Plasmodium falciparum [1], 48% with Plasmodium falciparum [2] and 0% in the experiment on HepG2.
For `CCCCCCCc1c(C)nc2c(OC)cccc2c1O`, in that order: 89%, 85% and 0%.
For `COc1ccc(-c2cc(-c3nc4cc(CN)ccc4[nH]3)c(=O)n(C)c2)cc1OC`, in that order: 85%, 56% and 0%.
For `COc1cccc(COCC(O)CN(CCc2ccccn2)C(=O)c2ccccc2F)c1` (centres undefined) the same measures were 97%, 30% and 61%.
On to `O=C(NCc1cccc(F)c1)c1ccc(O)c(-c2cc(Cl)cc(Cl)c2)c1`, for which the Inhibition came out at 99% in the experiment on Plasmodium falciparum [1], 99% with Plasmodium falciparum [2] and 0% in the experiment on HepG2.
For the compound `Nc1cccc(CNCc2ccc(-c3cccc(-c4nc5cc(C(F)(F)F)ccc5[nH]4)c3)cc2)c1.O=C(O)C(F)(F)F`, the figures for the Inhibition with Plasmodium falciparum [1], in the experiment with Plasmodium falciparum [2] and in the experiment with HepG2 were 100%, 100% and 60%, respectively.
For the compound `COc1cc(NC(=O)Nc2cc(C)nc3ccccc23)cc(OC)c1`, the Inhibition is on record as 100% in the experiment with Plasmodium falciparum [1], 57% with Plasmodium falciparum [2] and 5% with HepG2.
For `CCCC(CNCc1cccc(I)c1)CNc1cc(=O)c2ccccc2[nH]1` (centres undefined) the same measures were 100%, 96% and 0%.
For `Cc1onc(-c2ccccc2)c1C(=O)Nc1nc(-c2ccccn2)nc2ccsc12` the same measures were 97%, 78% and 23%.
On to `C=CCOC(=O)N1CCC(CNCc2cccc(-c3ccc(-c4nc5cccc(C)c5[nH]4)s3)c2)C1.O=C(O)C(F)(F)F` (centres undefined), for which the Inhibition was 100% in the experiment on Plasmodium falciparum [1], 82% in the experiment with Plasmodium falciparum [2] and 11% with HepG2.
`Cc1c(CC(=O)NCCC2CCN(CCCCCNC(=O)/C=C/c3ccc(Cl)c(Cl)c3)CC2)sc2ccc(Cl)cc12`: the Inhibition in the experiment with Plasmodium falciparum [1] stood at 92%; in the experiment with Plasmodium falciparum [2], 8%; in the experiment on HepG2 it was 59%.
In the case of `COc1cccc(CNCC(C)(C)c2nc(-c3ccc(Cl)c(O)c3)c(-c3ccncc3)[nH]2)c1.Cl`, the Inhibition in the experiment on Plasmodium falciparum [1] was determined as 100%; in the experiment with Plasmodium falciparum [2], 98%; in the experiment on HepG2, 74%.
As for `COc1ccc(NC(=O)[C@H](Cc2ccccc2)Nc2cc(C)nc(NCCc3cccs3)n2)cc1.O=C(O)C(F)(F)F`, the values for the Inhibition with Plasmodium falciparum [1], in the experiment with Plasmodium falciparum [2] and with HepG2 were 100%, 83% and 12%, respectively.
For `CC1=C(C(=O)Nc2ccc(Cl)cc2)C(c2ccncc2)n2nc(C(F)(F)F)nc2N1` (centres undefined), in that order: 87%, 49% and 25%.
For `COc1ccc(CNCc2ccc(F)cc2)cc1-c1ccc(OC)c(S(=O)(=O)NCCN2CCCC2)c1.O=C(O)C(F)(F)F` the same measures were 100%, 88% and 24%.
Turning to `COc1ccc(CNC(=O)C2Cc3ccccc3CN2Cc2ccc3ccccc3c2)cc1` (centres undefined), the Inhibition in the experiment on Plasmodium falciparum [1] turned out to be 96%; with Plasmodium falciparum [2], 84%; with HepG2 it was 15%.
Turning to `CN1CCC(N2CCN(Cc3cccc(-c4ccc(-c5nc6cc(C(F)(F)F)ccc6[nH]5)cc4)c3)CC2)CC1.O=C(O)C(F)(F)F`, the Inhibition in the experiment with Plasmodium falciparum [1] was 100%; in the experiment on Plasmodium falciparum [2], 91%; in the experiment on HepG2, 100%.
In the case of `CN(C)c1ccc(C2c3[nH]cnc3CCN2C(=O)Nc2cccc([N+](=O)[O-])c2)cc1` (centres undefined), the Inhibition amounted to 98% in the experiment on Plasmodium falciparum [1], 15% in the experiment on Plasmodium falciparum [2] and 0% in the experiment on HepG2.
`Cc1ccc(NC(=O)N2CCCN(CCCCCNC(=O)/C=C/c3ccc(Cl)c(Cl)c3)CC2)cc1C`: the Inhibition stood at 100% with Plasmodium falciparum [1], 4% with Plasmodium falciparum [2] and 62% with HepG2.
In the case of `CCOc1ccc(C(=O)Nc2ccc(-c3nc4ccccc4[nH]3)cc2)cc1[N+](=O)[O-]`, the Inhibition in the experiment on Plasmodium falciparum [1] came out at 100%; in the experiment with Plasmodium falciparum [2], 70%; in the experiment on HepG2, 22%.
For the compound `COc1cc(NC(=O)N2CCOC(CCN3CCC(c4ccccc4)CC3)(c3ccc(Cl)c(Cl)c3)C2)cc(OC)c1` (centres undefined), the Inhibition with Plasmodium falciparum [1] amounted to 93%; in the experiment on Plasmodium falciparum [2], 73%; in the experiment on HepG2 it was 12%.
As to `Cn1nccc1C(=O)NCCNCc1cccc(-c2ccc(-c3nc4cc(C(F)(F)F)ccc4[nH]3)s2)c1.O=C(O)C(F)(F)F`, the Inhibition is given as 100% with Plasmodium falciparum [1], 99% in the experiment with Plasmodium falciparum [2] and 36% in the experiment on HepG2.
On to `COc1ccc2c(=NN=CC=Cc3ccccc3)cc(C)[nH]c2c1`, for which the Inhibition with Plasmodium falciparum [1] is reported as 99%; with Plasmodium falciparum [2], 56%; in the experiment with HepG2 it was 18%.
